Measurements: PubChem BioAssay AID624330 (Southern Research Specialized Biocontainment Screening …, 2012)
Screen size: about 340,000 compounds; about 2,100 (0.62%) were called active.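 How the source made its calls: active means first-screen hits whose inhibition reached a set limit at any dose in the follow-up dose series; inconclusive means inhibition above the set first-screen limit but never retested; inactive means the rest.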 These entries were drawn from the full list. Measured potencies and affinities stand elsewhere.

biological target: Rac GTPase-activating protein 1 (Homo sapiens) (UniProt Q9H0H5); assay: blockers of MgcRacGAP-driven Rac1 GTP hydrolysis – biochemical, ADP Hunter fluorescence, primary and confirmatory, confirmation (AID 624330); conditions: MgcRacGAP-stimulated Rac1 GTP hydrolysis, at 30 µM, stronger effect = higher value, GST-tagged Rac1 F28L mutant substrate;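 further: fluorescence reports GDP produced by GAP-driven GTP hydrolysis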
Sequence (Q9H0H5 whole entry, looked up): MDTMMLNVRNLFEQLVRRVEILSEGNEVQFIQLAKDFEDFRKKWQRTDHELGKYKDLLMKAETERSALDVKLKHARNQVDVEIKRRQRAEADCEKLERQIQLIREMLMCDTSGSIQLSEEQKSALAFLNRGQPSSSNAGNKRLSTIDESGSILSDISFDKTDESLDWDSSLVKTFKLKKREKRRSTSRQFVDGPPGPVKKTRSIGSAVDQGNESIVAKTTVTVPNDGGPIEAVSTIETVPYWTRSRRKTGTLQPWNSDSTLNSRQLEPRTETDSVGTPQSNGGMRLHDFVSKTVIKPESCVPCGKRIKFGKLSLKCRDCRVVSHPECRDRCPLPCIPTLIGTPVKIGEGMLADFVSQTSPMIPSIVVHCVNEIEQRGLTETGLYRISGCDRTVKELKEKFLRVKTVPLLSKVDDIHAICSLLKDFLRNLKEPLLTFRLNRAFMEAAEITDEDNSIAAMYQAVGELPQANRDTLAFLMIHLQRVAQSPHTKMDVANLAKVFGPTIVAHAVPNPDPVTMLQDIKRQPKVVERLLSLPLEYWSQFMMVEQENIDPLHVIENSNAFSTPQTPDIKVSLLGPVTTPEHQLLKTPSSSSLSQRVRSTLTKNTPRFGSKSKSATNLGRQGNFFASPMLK

inhibition, inactive:
Cc1cccc(NC(=O)Cn2c(=O)oc3cc(S(=O)(=O)N4CCCC4)ccc32)n1 9.63%
CN(C)S(=O)(=O)Oc1ccc(Cl)cc1C(=O)Nc1ccc(F)cc1F 0.65%
Cc1ccc(N=Cc2c(O)c3ccccc3oc2=O)c(C)c1 5.4%
Cc1ccc(F)cc1N=Cc1c(O)c2ccccc2oc1=O 7.61%
COc1ccccc1NC(=O)C(=O)N1N=C(C(C)C)CC1(O)C(F)(F)F (stereo not drawn) -2.51%
O=C(NCc1cccc(C(F)(F)F)c1)C1CC(c2ccc(C(F)(F)F)cc2)=NO1 (stereo not drawn) 7.21%
Cc1ccc(Nc2cc(C)nc3ncnn23)c(C)c1 7.05%
Cc1ccc(C)c(N2CCN(CCCc3ccccc3)CC2)c1 -8.46%
CCc1ccc(S(=O)(=O)/N=C2\C=C(Nc3ccc(O)cc3)C(=O)c3ccccc32)cc1 10.1%
O=C1C(Cl)=C(NCCCO)C(=O)c2ccccc21 7.29%
CCN(CC)c1ccc(NC2=C(Cl)C(=O)c3ccccc3C2=O)cc1 28.6%
Cc1ccc(NC2=C(Cl)C(=O)c3ccccc3C2=O)cc1 5.85%
CCNC1=C(Cl)C(=O)c2ccccc2C1=O 9.6%
O=C1C(Nc2ccccc2)=C/C(=N/S(=O)(=O)c2cccs2)c2ccccc21 13.2%
Cc1ccc(NC2=C/C(=N/S(=O)(=O)c3cccs3)c3ccccc3C2=O)cc1 12.6%
O=C(O)c1ccc(NC2=C/C(=N/S(=O)(=O)c3ccccc3)c3ccccc3C2=O)cc1 11.5%
CC(C)CN1CCC(=O)N([C@H](COc2ccccc2)c2ccccc2)CC1 12.8%
O=C(CN1C2CCCC1CC(NC(=O)c1ccco1)C2)Nc1ccccc1 (stereo not drawn) 9.34%
CN(CC(=O)Nc1cccc(F)c1)CC(=O)N(C)c1c(N)n(Cc2ccccc2)c(=O)[nH]c1=O 7.85%
CC(C)c1ccc(NC(=O)COC(=O)c2c[nH]c(=O)[nH]c2=O)cc1 6.27%
Cc1ccc(C(=O)Nc2ncccc2O)cc1S(=O)(=O)N1CCCCC1 -2.55%
Cc1csc(=O)n1CC(=O)OCC(=O)NCc1ccc(Cl)cc1Cl 8.92%
O=C(Nc1ccc(Cl)cc1)C(c1ccccc1)N1CCOCC1 (stereo not drawn) 1.96%
COC1=C(Nc2ccc(C)cc2)C(=O)c2ccccc2C1=O 6.66%
COC1=C(Nc2ccccc2)C(=O)c2ccccc2C1=O 11.3%
Nc1nc(COc2ccc(Cl)cc2)cs1 5.42%
O=C(Nc1ccc2c(c1)OCCO2)C1CC(O)CN1C(=O)Nc1ccccc1 (stereo not drawn) 5.39%
Cc1cc(C(=O)NNC(=O)/C=C/c2ccccc2Cl)c(C)o1 6.81%
Cc1cc(C(=O)NNC(=O)/C=C/c2ccc(F)cc2)c(C)o1 0.14%
COc1cccc(-c2cc(C(=O)Nc3cccnc3)no2)c1 3.22%
Cc1c(Cl)cccc1NC(=S)NCc1cccs1 5.46%
COCC(=O)NC1CCN(S(=O)(=O)c2ccc(C(=O)O)cc2)CC1 3.4%
COc1cc2cnc(-c3ccccc3)c(C(=O)c3ccc(F)cc3)c2cc1OC 6.22%
Cc1ccc(N=Nc2c(N)nn3c(C)cc(C)nc23)cc1 7.06%
Nc1nn2c(-c3ccccc3)cc(=O)[nH]c2c1N=Nc1ccc(Br)cc1 4.26%
Cc1cc(C)n2nc(N)c(N=Nc3ccccc3)c2n1 13.3%
Cc1cc(C)n2nc(N)c(N=Nc3ccc(Cl)cc3)c2n1 8.06%
COc1ccc(C(=O)NNC(=O)CSc2ccccc2)cc1 0.63%
Cc1ccc(N(CC(=O)N2CCN(C3CCCCC3)CC2)S(=O)(=O)c2cccnc2)cc1 -4.65%
N#CC(C#N)=C1C(=O)N(CCN2CCCCC2)c2ccccc21 -11.4%
O=C(CSc1nc(NS(=O)(=O)c2ccccc2)cc(=O)[nH]1)Nc1ccc(Cl)cc1 -0.7%
NS(=O)(=O)c1ccc(NC(=S)N2CCC(Cc3ccccc3)CC2)cc1 18.2%
NS(=O)(=O)c1ccc(CCNC(=O)CN2CCC(Cc3ccccc3)CC2)cc1 6.03%
Cc1ccc(OCC(=O)NNC(=O)C2CC(=O)N(c3ccc4c(c3)OCCO4)C2)cc1 (stereo not drawn) 6.61%
O=C(CCc1nnc(CCCCc2ccccc2)o1)NCc1cc(F)ccc1F 9.91%
Cn1c(CCC(=O)OCC(=O)Nc2ccc(Oc3ccccc3)cc2)nc(=O)c2ccccc21 2.65%
CC(C)Cc1n[nH]c(=O)[nH]1 4.75%
O=C1NC(=O)C(=Cc2ccccc2)N1 -1.98%
COc1ccc(C=C2SC(=O)NC2=O)cc1OC 6.99%
COc1cc(/C=C2\SC(=N)N(c3ccc(F)cc3)C2=O)ccc1O 20.9%
CCN(CC)c1ccc(/C=C2\NC(=O)NC2=O)cc1 30.9%
O=C1NC(=O)/C(=C/c2cccc(O)c2)N1 5.03%
COc1ccc(C=C2NC(=O)NC2=O)cc1O 10.9%
CC1(C)CC(=O)C(C=NCCN2CCN(C(=O)c3ccc(F)cc3)CC2)=C(O)C1 0.28%
COc1ccccc1CN1CC(C(=O)NCc2nccn2C)CCC1=O (stereo not drawn) 10.1%
COC(=O)[C@@]12CCCN1[C@H](c1ccc(-c3ccccc3)cc1)[C@H]1C(=O)N(C)C(=O)[C@H]12 8.21%
COc1ccc(CCNC(=O)Cn2ccc3c(OC)cccc3c2=O)cc1OC 8.24%
CCOC(=O)C1=C(COC(=O)/C=C/c2cccc(Br)c2)NC(=O)NC1C (stereo not drawn) 2.35%
Cc1cccc(C)c1-n1nnnc1C1(Nc2ccccc2)CCCCC1 8.6%
CN(C(=O)c1ccc(NC(=O)Cc2cccc(NC(=O)C3CCCN(C(=O)C4CCCC4)C3)c2)cc1)C1CCCC1 (stereo not drawn) 8.78%
CC(=O)c1ccc(OCC(=O)N2CCCC(Nc3ccc(C)c(C)c3)C2)cc1 (stereo not drawn) 14.3%
COc1ccc(C(=O)N2CCCC(Nc3ccc(C(C)C)cc3)C2)c(OC)n1 (stereo not drawn) 2.96%
COc1cc(OC)cc(C(=O)NCC2CCCN(C(=O)c3csc(C(C)C)n3)C2)c1 (stereo not drawn) 8.24%
CC(=O)c1ccc(C(=O)N2CCCC(Nc3ccccc3)C2)s1 (stereo not drawn) 7.53%
COc1ccc(OCC(=O)N2CCCC(Nc3ccc(C)c(C)c3)C2)cc1 (stereo not drawn) 14.3%
CC(=O)c1ccc(C(=O)N2CCCC(Nc3ccc(C(C)C)cc3)C2)s1 (stereo not drawn) -45.7%
Cc1ccc(C(=O)N2CCCC(Nc3ccc(C(C)C)cc3)C2)cn1 (stereo not drawn) 7.62%
COc1ccc(NC2CCCN(C(=O)c3cccnc3)C2)cc1 (stereo not drawn) 26.2%
CC(C)(C)c1ccc(C(=O)NCCCN2CCN(CCCNC(=O)c3ccc(C(C)(C)C)cc3)CC2)cc1 0.51%
COC(=O)C1=C(O)C(C(=O)OC)C(c2ccc(C)cc2)C(C#N)(C#N)C1c1ccc(C)cc1 (stereo not drawn) 6.45%
COc1ccc(/C=C/C(=O)Nc2cc(C(F)(F)F)ccc2Cl)cc1 0.39%
CCOC(=O)C1=C(C)NC(C)=C(C(=O)OCC)C1c1cccc([N+](=O)[O-])c1 10.8%
O=C(c1cccc(N2CCCC2=O)c1)N1CCN(c2ccccc2)CC1 10.3%
COCCN(C(=O)Cc1coc2cc(C)c(C)cc12)c1c(N)n(Cc2ccccc2)c(=O)[nH]c1=O 0.31%
CCCC(C(=O)N(C)CC(=O)Nc1ccc(N2CCOCC2)cc1)c1ccccc1 (stereo not drawn) 7.2%
CCNC(=S)N(Cc1cc2c(C)ccc(C)c2[nH]c1=O)C1CCCC1 3.17%
Cc1cc(C(=O)N2CCCC(Nc3ccccc3)C2)c2ccc(F)cc2n1 (stereo not drawn) 12.7%
COc1ccc(NC2CCCN(C(=O)C3(C)CCCCC3)C2)cc1OC (stereo not drawn) -45.5%
COc1ccc(NC2CCCN(C(=O)c3ccc4[nH]c(C)c(C)c4c3)C2)cc1OC (stereo not drawn) 12.8%
Cc1nc(C(=O)N2CCCC(Nc3ccc(C)c(C)c3)C2)cs1 (stereo not drawn) 13.6%
CSc1nc(C(=O)N2CCCC(Nc3ccc(C)c(C)c3)C2)cs1 (stereo not drawn) 13.4%
COc1ccc(NC2CCCN(C(=O)CSc3ccncc3)C2)cc1 (stereo not drawn) 31.3%
COc1ccc(C(=O)N2CCCC(Nc3ccc(F)cc3)C2)c(OC)c1 (stereo not drawn) 5.24%
COc1ccc(C(=O)N2CCCC(Nc3ccc(C)c(C)c3)C2)cc1 (stereo not drawn) 16.9%
CC(CC(=O)Nc1ccc(S(=O)(=O)N2CCOCC2)cc1)c1ccccc1 (stereo not drawn) 3.54%
Cc1cc(Cl)ccc1NC(=S)N1CCN(C(=O)c2ccco2)CC1 5.96%
Cc1ccc(S(=O)(=O)NN=Cc2c(O)ccc3ccccc23)cc1 11.4%
O=C(NCCc1ccccc1)C1CCC(CNS(=O)(=O)c2ccc(F)cc2)CC1 (stereo not drawn) 6.44%
O=C(CSc1nnc(CNC(=O)c2ccco2)o1)Nc1ccc(F)cc1 -2.84%
Cc1ccc(N/C(CSC(N)=O)=N/S(=O)(=O)c2ccccc2)cc1 4.14%
Cc1cc(C=O)c(C)n1-c1cc(C(F)(F)F)ccc1N1CCOCC1 5.1%
CCn1nc(CC(C)C)cc1C(=O)N1CCCC(Nc2ccc(F)cc2)C1 (stereo not drawn) 1.25%
CCn1nc(C)cc1C(=O)N1CCCC(Nc2ccc(C(C)C)cc2)C1 (stereo not drawn) 9.28%
